These results are taken from PubChem BioAssay.

The nature of experiment [1]: sensitizers of A549 cells to miR-34 induction, primary screen, imaging, A549 dox-inducible miR-34, nuclei and caspase counts (AID 1347080). Conditions: A549 miR-34 inducible, Hoechst nuclei count, 48 h.
Experiment [2] can be described thus: survival rescue of mitochondrial mutant cells in low glucose, primary screen, MELAS cybrids, Rieske KO mouse fibroblasts, CellTiter-Glo (AID 1508586;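 active = mean z-score across replicates of 1.96 or higher in either the MELAS or the Rieske mutant cell line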;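 note: z relative to plate mean and SD of compound and empty wells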). (ATP-based viability assays read luminescence as a measure of living cells.)
Experiment [3] in a line: viability rescue of complex I mutant cybrids, primary screen, cell-based, galactose medium, ATP luminescence (AID 1645843;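 active = z-score of at least 1.8 in each of two replicates, scored against plate mean and spread of sample wells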;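 note: positive z means more ATP and so rescue of galactose-driven cybrid death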). Conditions: complex I mutant cybrid cells, 72 h, stronger effect = higher value.
Experiment [4] in a line: circadian clock period modulators, cell-based, LOPAC library, luminescence reporter (AID 2774; call rule not given here;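 note: values are relative to mean of DMSO wells on each plate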). Conditions: circadian reporter cells, at 7 µM, actives lie on both sides.
A short description of experiment [5]: hESC survival regulators, cell-based (AID 493140; call rule not given here;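 note: cells exposed to compounds for four days before counting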). Conditions: human embryonic stem cell survival screen; stronger effect = higher value.
Experiment [6] has as its system Hepatitis C virus NS3 helicase. Nature of the experiment: HCV NS3 helicase inhibitors, primary screen, biochemical, fluorescence polarization, LOPAC1280 library (AID 687035; in the data active = inhibition above about 37%). Conditions: Purified HCV NS3 helicase, Cy5-dT15 ssDNA binding fluorescence polarization; stronger effect = higher value; concentration not given here.
Experiment [7] can be described thus: Cy5 fluorescence quenching or enhancement artefacts, artefact control for HCV NS3 helicase inhibitor project, biochemical, LOPAC1280 (AID 687037; call rule not given here). Conditions: Cy5-DNA-NS3h complex fluorescence interference counterscreen. (A counterscreen serves to expose hits that act by an unwanted route or on another target.)
Experiment [8] is described as follows: phospholipid biosynthesis inhibitors in animal cells, primary screen, cell-based, LOPAC library, screen 4 (AID 1347384; call rule not given here). Conditions: phospholipid biosynthesis inhibition screen, at 10 µM.
A short description of experiment [9]: polyglutamine-triggered caspase-3 activation inhibitors, cell-based (AID 1583). Conditions: polyglutamine-induced caspase-3 activation, cell assay; stronger effect = higher value;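 tested at 10 µM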.
Experiment [10] can be described thus: suppressors of polyQ aggregation in yeast, 75Q-TubU reporter (AID 1593). Conditions: Yeast 75Q polyglutamine aggregation reporter.
The nature of experiment [11]: rescue of polyQ-huntingtin neuronal dysfunction in worms, whole organism, C. elegans mechanosensory neurons, N-terminal huntingtin (AID 1599). Conditions: touch response, stronger effect = higher value.
A short description of experiment [12]: inhibitors of mitochondrial cytochrome c release, biochemical, purified mitochondria (AID 1603).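 Note: mouse liver mitochondria challenged with calcium chloride; signal normalized to the plate average as 100%.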 Conditions: stronger effect = lower value.
A short description of experiment [13]: inhibitors of polyQ protein aggregation (AID 1604). Conditions: polyglutamine-induced protein aggregation inhibition assay; stronger effect = higher value; tested at 2.5 µM.
A short description of experiment [14]: enhancers of glutamate uptake in motor neurons, MN-1 cell line (AID 1612).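 Note: tested at 1 µM final; 0% = mean of DMSO vehicle wells on each plate; positive means more glutamate uptake than control and negative means less.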 Conditions: MN-1 motor neuron cells, stronger effect = higher value.
The nature of experiment [15]: reducers of polyQ inclusions in PC12 cells, cell-based, NGF-treated PC12, GFPQ80 (AID 1614).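 Note: lower means fewer inclusions and 0 means no inclusions at all.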 Conditions: PC12 NGF-treated GFP-polyQ80 inclusion reduction.
A short description of experiment [16]: suppressors of polyglutamine aggregation in yeast, 75Q-TubH (AID 1616). Conditions: S. cerevisiae 75Q-TubH polyglutamine aggregation suppression; stronger effect = higher value.
Experiment [17] is described as follows: liver-stage malaria parasite growth inhibition, primary screen, cell-based, HepG2, luciferase luminescence, HepG2 viability (AID 624349; in the data active = parasite load remaining mostly below about 12%, no sharp cut-off; inactive = mostly above about 10%;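 note: 100% = mean of DMSO negative control wells on the same plate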). Conditions: P. berghei liver stage in HepG2, luciferase luminescence, concentration not given here; parasite load remaining: stronger effect = lower value; viability: measured here: HepG2 viability without parasites.
The target in experiment [18] is ATP-dependent translocase ABCB1 (Homo sapiens) (UniProt P08183). Description: MDR1 (ABCB1) efflux transporter inhibition, cell-based (AID 377; in the data active = fluorescence slope change above about 50%). Conditions: MDR1-expressing cells, fluorescent substrate accumulation slope; stronger effect = higher value; concentration not given here.
The mark [19] stands for this setting: stronger effect = lower value, cell number ratio, induced over uninduced.
Where [20] appears, read: measured here: relative caspase fold change +Dox/-Dox.
Setting [21] is: measured here: total cells with miR-34 induction, stronger effect = lower value.
[22] abbreviates: measured here: total cells without miR-34 induction.
The mark [23] stands for this setting: MELAS cybrid survival, CellTiter-Glo 48 h, stronger effect = higher value.
Setting [24] is: Rieske KO mouse fibroblast survival, CellTiter-Glo 72 h.

SMILES strings stand for the structures. Several values for one entry are separate records, joined by “and”; a condition that tells them apart may be missing. Equal entries are not always repeated. Records with an inconclusive call do not appear. For some assays here: Entries with a potency or affinity are not part of this list. Where a structure was tested more than once in an assay, its records may differ in their call. Activity calls are given as the source filed them.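 Rule for the calls, unless noted: active = compounds whose cell count with miR-34 switched on is under 0.7 times the count with it off; inactive = the rest.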

ATP-dependent translocase ABCB1 (Homo sapiens), sequence (P08183 whole entry, looked up): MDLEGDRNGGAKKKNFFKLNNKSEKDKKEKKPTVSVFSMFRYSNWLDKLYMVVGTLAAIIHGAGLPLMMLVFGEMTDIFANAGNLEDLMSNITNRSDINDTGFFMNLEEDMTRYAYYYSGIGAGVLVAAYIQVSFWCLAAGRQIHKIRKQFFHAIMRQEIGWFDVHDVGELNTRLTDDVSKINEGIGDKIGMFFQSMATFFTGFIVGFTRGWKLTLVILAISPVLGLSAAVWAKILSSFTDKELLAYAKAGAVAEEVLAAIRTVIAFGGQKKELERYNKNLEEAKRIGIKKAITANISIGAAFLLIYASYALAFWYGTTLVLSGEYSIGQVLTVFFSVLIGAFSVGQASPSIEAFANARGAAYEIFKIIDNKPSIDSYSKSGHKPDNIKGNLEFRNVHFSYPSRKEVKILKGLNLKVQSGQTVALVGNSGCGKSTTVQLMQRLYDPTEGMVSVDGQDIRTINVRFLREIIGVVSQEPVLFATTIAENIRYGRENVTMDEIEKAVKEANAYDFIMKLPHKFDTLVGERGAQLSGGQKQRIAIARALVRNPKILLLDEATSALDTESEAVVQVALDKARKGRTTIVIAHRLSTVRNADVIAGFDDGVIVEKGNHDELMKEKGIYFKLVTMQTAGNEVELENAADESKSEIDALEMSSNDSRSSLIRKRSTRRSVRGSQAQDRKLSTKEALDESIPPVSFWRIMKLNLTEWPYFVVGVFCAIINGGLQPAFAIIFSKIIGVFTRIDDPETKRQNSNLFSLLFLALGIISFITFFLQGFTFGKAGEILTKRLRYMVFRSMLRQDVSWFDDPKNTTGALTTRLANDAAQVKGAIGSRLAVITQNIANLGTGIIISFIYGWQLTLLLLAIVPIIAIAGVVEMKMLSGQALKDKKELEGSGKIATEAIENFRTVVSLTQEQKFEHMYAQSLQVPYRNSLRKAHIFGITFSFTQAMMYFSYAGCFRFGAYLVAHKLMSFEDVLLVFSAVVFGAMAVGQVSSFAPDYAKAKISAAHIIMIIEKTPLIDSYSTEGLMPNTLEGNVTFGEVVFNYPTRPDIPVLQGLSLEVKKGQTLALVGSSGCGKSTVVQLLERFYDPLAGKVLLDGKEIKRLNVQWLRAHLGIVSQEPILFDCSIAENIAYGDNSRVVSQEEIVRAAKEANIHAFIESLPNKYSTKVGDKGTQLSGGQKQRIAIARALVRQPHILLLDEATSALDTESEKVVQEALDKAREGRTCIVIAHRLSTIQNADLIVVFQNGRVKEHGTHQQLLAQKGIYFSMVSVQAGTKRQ

Turning to `CNCCC(Oc1cccc2ccccc12)c1cccs1` (stereo unspecified), the fold change in [1] (setting [19]) was 0.825 (inactive) and 0.844 (inactive) and 0.922 (inactive); in [1] (setting [20]) it was 1.39 and 1.04 and 2.23. The cell count in experiment [1] (setting [21]) was 4830 and 5000 and 7370; in [1] (setting [22]) it was 5860 and 5930 and 7990. The z-score in experiment [2] (setting [23]) is -0.107 (inactive); in [2] (setting [24]), -1.06; in experiment [3] it was -1.4 (inactive) and -1.81 (inactive).

In general, inhibition refers to the drop in the measured response relative to a control, in per cent. For `CC1CNCCN1S(=O)(=O)c1cccc2cnccc12` (stereo unspecified), the period change in experiment [4] was 0.05 hour (inactive) and -0.065 hour (inactive). For the same compound, the survival in experiment [5] is 216 (active). In addition, the inhibition in experiment [6] was -1% (inactive). In experiment [7], the fluorescence ratio (interference) was 0.9 (inactive). Further, the fold change was 1.06 (inactive) and 1.03 (inactive) in experiment [1] (setting [19]); 1.18 and 0.538 in [1] (setting [20]). Also, the cell count in experiment [1] (setting [21]) was 11400 and 1600; in [1] (setting [22]) it was 10700 and 1550. For the same compound, the call in experiment [8] was inactive. For the same compound, the z-score in [3] is -1.29 (inactive).

As for `O=[N+]([O-])c1ccc2c(c1)S(=O)(=O)C=C2`, the inhibition in [6] was -2% (inactive). Also, the fluorescence ratio (interference) in experiment [7] is 1 (inactive). Moreover, the fold change is 0.698 (active) and 1.19 (inactive) in experiment [1] (setting [19]); 0.963 and 0.522 in [1] (setting [20]). Besides, the cell count in [1] (setting [21]) was 598 and 1740; in experiment [1] (setting [22]), 856 and 1460. The compound was called inactive in [8]. Also, the z-score was 3.07 (active) in [2] (setting [23]), -0.336 in experiment [2] (setting [24]) and -1.38 (inactive) in experiment [3].

The viability is a read-out of living cells in per cent, often relative to untreated cells. Take `CCC1(c2ccccc2)NC(=O)N(C)C1=O` (stereo unspecified): the inhibition in experiment [9] is 6.58%. In addition, the score in experiment [10] is 1.42. In experiment [11], the rescue above control is 11.8. Moreover, the cytochrome c release ratio in experiment [12] came out at 0.46. The inhibition of aggregation in experiment [13] was 79.3%. Further, in experiment [14], the glutamate uptake change was -9.05%. The compound also had an inclusion score in [15] of 2. The compound further had an aggregation suppression score in experiment [16] of 1.34. Further, the survival in experiment [5] was 9.5 (inactive). Besides, the parasite load remaining in experiment [17] was 75.3% (inactive) and 65.4% (inactive). Further, in experiment [17], the viability is 74.4% and 110%. For the same compound, the fold change in experiment [1] (setting [19]) is 0.978 (inactive) and 0.889 (inactive); in [1] (setting [20]) it was 0.677 and 1.53. The cell count in experiment [1] (setting [21]) is 9090 and 9500; in experiment [1] (setting [22]), 9300 and 10700. Moreover, the z-score in experiment [2] (setting [23]) was 0.04 (inactive) and 0.144 (inactive); in experiment [2] (setting [24]) it was 0.0806 and -0.391; in [3], 0.64 (inactive).

Consider `CCN(CC)CCOc1ccc(/C(=C(/Cl)c2ccccc2)c2ccccc2)cc1`, for which the fluorescence slope change in [18] was 69.8% (active). The survival in experiment [5] is 1.25 (inactive). In addition, in experiment [17], the parasite load remaining was 5.86% (inactive) and 13.7% (inactive) and 1.37% (inactive). In experiment [17], the viability was 83.4% and 76% and 71%. The fold change was 0.802 (inactive) and 0.892 (inactive) in experiment [1] (setting [19]); 1.39 and 1.34 in [1] (setting [20]). Also, the cell count in experiment [1] (setting [21]) is 7010 and 7690; in experiment [1] (setting [22]) it was 8740 and 8620. In addition, the z-score was -1.93 (inactive) and -1.91 (inactive) in [2] (setting [23]); -0.316 and -1.39 in experiment [2] (setting [24]); -2.19 (inactive) in experiment [3].
